Data taken from PubChem BioAssay AID1159580 (chemical genetic matrix, 2015).
In all, about 5,500 compounds went through this assay and about 2,000 (36%) were called active. Not shown: some 18% with an inconclusive outcome. Rule as the data show it: active = normalized growth mostly below about 0.91 (no sharp cut-off); inconclusive = no clear call, values can overlap the other calls; inactive = mostly above about 0.92. Some of the results follow.

Test: chemical genetic growth profiling, strain panel (AID 1159580);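 also: tested at 20 µM; growth read once vehicle control cultures reached saturation at 30 °C; 1 = growth at the plate median or of vehicle wells; lower values mean less growth of the strain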
Details: growth OD
[1] = S. cerevisiae deletion strains, locus YAL013W, strain DEP1, stronger effect = lower value
[2] = S. cerevisiae deletion strains, locus YBR229C, strain ROT2, stronger effect = lower value
[3] = S. cerevisiae deletion strains, locus YDL101C, strain DUN1, stronger effect = lower value
[4] = S. cerevisiae deletion strains, locus YDR150W, strain NUM1, stronger effect = lower value
[5] = S. cerevisiae deletion strains, locus YEL061C, strain CIN8, stronger effect = lower value
[6] = S. cerevisiae deletion strains, locus YGR078C, strain PAC10, stronger effect = lower value
[7] = S. cerevisiae deletion strains, locus YHR030C, strain SLT2, stronger effect = lower value
[8] = S. cerevisiae deletion strains, locus YHR087W, strain rtc3, stronger effect = lower value
[9] = S. cerevisiae deletion strains, locus YJL187C, strain SWE1, stronger effect = lower value
[10] = S. cerevisiae deletion strains, locus YJR043C, strain POL32, stronger effect = lower value
[11] = S. cerevisiae deletion strains, locus YJR075W, strain HOC1, stronger effect = lower value
[12] = S. cerevisiae deletion strains, locus YKL190W, strain CNB1, stronger effect = lower value
[13] = S. cerevisiae deletion strains, locus YLR039C, strain RIC1, stronger effect = lower value
[14] = S. cerevisiae deletion strains, locus YLR058C, strain SHM2 (second series), stronger effect = lower value
[15] = S. cerevisiae deletion strains, locus YLR085C, strain ARP6, stronger effect = lower value
[16] = S. cerevisiae deletion strains, locus YLR262C, strain YPT6, stronger effect = lower value
[17] = S. cerevisiae deletion strains, locus YML094W, strain GIM5, stronger effect = lower value
[18] = S. cerevisiae deletion strains, locus YMR219W, strain ESC1, stronger effect = lower value
[19] = S. cerevisiae deletion strains, locus YMR263W, strain SAP30, stronger effect = lower value
[20] = S. cerevisiae deletion strains, locus YNL153C, strain GIM3, stronger effect = lower value
[21] = S. cerevisiae deletion strains, locus YNL298W, strain CLA4 (second series), stronger effect = lower value
[22] = S. cerevisiae deletion strains, locus YNL322C, strain KRE1, stronger effect = lower value
[23] = S. cerevisiae deletion strains, locus YNR030W, strain Alg12, stronger effect = lower value
[24] = S. cerevisiae deletion strains, locus YPL055C, strain LGE1, stronger effect = lower value
[25] = S. cerevisiae deletion strains, locus YPL241C, strain CIN2, stronger effect = lower value
[26] = S. cerevisiae deletion strains, locus YPR135W, strain CTF4, stronger effect = lower value
[27] = S. cerevisiae strains, strain wild type, stronger effect = lower value
[28] = S. cerevisiae deletion strains, locus YCL061C, strain MRC1, stronger effect = lower value
[29] = S. cerevisiae deletion strains, locus YDL134C, strain PPH21, stronger effect = lower value
[30] = S. cerevisiae deletion strains, locus YGR229C, strain SMI1, stronger effect = lower value

Measured: normalized growth

Cc1cc(=O)n(-c2ccc([N+](=O)[O-])cc2)[nH]1
inactive: [3] 0.955 | [4] 0.905 | [5] 0.958 | [14] 0.965 | S. cerevisiae deletion strains, locus YNL128W, strain TEP1, stronger effect = lower value 0.957 | [22] 0.989
active: [1] 0.509 | [2] 0.867 | [6] 0.927 | [7] 0.34 | [8] 0.8 | [9] 0.814 | [10] 0.718 | [11] 0.847 | [12] 0.726 | [13] 0.437 | [15] 0.592 | [16] 0.583 | [17] 0.84 | [18] 0.9 | [19] 0.85 | [20] 0.884 | [21] 0.821 | [23] 0.811 | [24] 0.69 | [25] 0.811 | [26] 0.504 | [27] 0.866

O=[N+]([O-])c1ccc(N2CCOCC2)cc1
inactive: [1] 0.996 | [2] 1 | [28] 1.02 | [3] 1.06 | [29] 0.969 | [4] 1.05 | [5] 0.969 | [6] 1.03 | [7] 1.05 | [8] 0.937 | [10] 1.04 | [11] 0.978 | [13] 0.991 | [14] 0.976 | [15] 0.98 | [16] 0.962 | [17] 0.939 | [18] 0.992 | [19] 1.03 | [20] 1.03 | [21] 0.988 | [22] 0.965 | [23] 0.974 | [24] 0.971 | [25] 1.01 | [26] 1.02 | [27] 0.982

OCc1ccccc1-c1ccccc1
inactive: [1] 0.995 | [2] 0.984 | [28] 0.957 | [3] 0.941 | [29] 0.985 | [4] 0.924 | [5] 0.987 | [6] 0.985 | [30] 0.993 | [7] 0.984 | [8] 1.01 | [9] 1 | [10] 0.971 | [11] 1.02 | [12] 1.01 | [13] 0.952 | [14] 1.02 | [15] 1.03 | [16] 0.99 | [17] 0.959 | [18] 0.99 | [19] 0.987 | [20] 0.95 | [21] 1 | [22] 1.02 | [23] 0.994 | S. cerevisiae deletion strains, locus YOL006C, strain TOP1, stronger effect = lower value 0.997 | [24] 0.85 | [25] 0.988 | [26] 0.976 | [27] 1.01

O=C1c2ccccc2C(=O)N1CN(CCSc1ccccc1)CN1C(=O)c2ccccc2C1=O
inactive: [1] 1.01 | [2] 0.987 | [3] 0.992 | [4] 0.993 | [5] 0.987 | [6] 0.993 | [30] 1 | [7] 1.01 | [8] 0.986 | [9] 1.03 | [10] 1.01 | [11] 0.981 | [12] 1 | [13] 0.986 | [14] 1 | [15] 0.957 | [16] 1.07 | [17] 0.973 | [18] 0.992 | [19] 1.01 | [20] 1.01 | [21] 0.978 | [22] 0.994 | [23] 1 | [24] 0.995 | [25] 0.964 | [26] 1.05

O=C1C(SCCO)=C(SCCO)C(=O)c2ccccc21
active: S. cerevisiae deletion strains, locus YMR307W, strain GAS1, stronger effect = lower value 0.751 | S. cerevisiae deletion strains, locus YOR083W, strain WHI5 (second series), stronger effect = lower value 0.858
inactive: S. cerevisiae deletion strains, locus YAL040C, strain CLN3, stronger effect = lower value 1.06 | S. cerevisiae deletion strains, locus YCL061C, strain MRC1 (second series), stronger effect = lower value 0.982 | [4] 0.981 | S. cerevisiae deletion strains, locus YDR363W, strain ESC2, stronger effect = lower value 0.966 | S. cerevisiae deletion strains, locus YER002W, strain NOP16, stronger effect = lower value 1.04 | [6] 0.982 | S. cerevisiae deletion strains, locus YNL175C, strain NOP13, stronger effect = lower value 0.988 | S. cerevisiae deletion strains, locus YNL197C, strain WHI3, stronger effect = lower value 0.99 | S. cerevisiae deletion strains, locus YNL224C, strain SQS1, stronger effect = lower value 0.985 | [25] 0.996
